Source: PubChem BioAssay
An excerpt weighted towards active compounds, which were near 2.1% of everything screened.
KLF5 inhibitor = KLF5 expression inhibitors, primary screen, DLD-1 cells, luminescence; DLD-1 KLF5 promoter-luciferase reporter; inhibition, % at 5 µM; actives 0.23% (n = 290,000); AID 1700, 2009;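 active = inhibition above a per-plate limit of that plate's mean compound inhibition plus 3 SD, cut at about 60% in these data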;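 also: higher means less KLF5 promoter-driven luciferase light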
APP 5UTR inh = inhibitors of APP translation via 5'UTR reporter, primary screen, APP 5'UTR luciferase, SH-SY5Y cells | SH-SY5Y APP 5'UTR-luciferase reporter, luminescence | inhibition, % at 2 µM | actives 0.82% (n = 190,000);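 active = inhibition above a set limit, derived from the sample mean plus 3 SD, cut at about 45% in these data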
Ba/F3 V617F tox = reduced viability of JAK2V617F-dependent Ba/F3 cells, primary screen, JAK2V617F inhibitor project, cell-based, Ba/F3 EpoR-JAK2V617F, luminescence. ATP luminescence. inhibition, % at 5.6 µM. actives 1.1% (n = 220,000);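 active = inhibition above the campaign mean plus 3 SD over all tested compounds, cut at about 24% in these data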;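 also: cytokine-independent growth of Ba/F3 cells driven by EpoR plus mutant JAK2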
BaF3 tox = parental Ba/F3 cell viability inhibition, counter-screen for JAK2V617F inhibitor project, murine pro-B, CellTiter-Glo luminescence | AID 1486, 2009 | inhibition, % at 5.6 µM | actives 1.1% (n = 220,000) | CellTiter-Glo ATP luminescence;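 active = inhibition above a per-campaign cutoff, the mean inhibition of all tested compounds plus 3 SD, cut at about 27% in these data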
IEC-6 cytotox = cytotoxicity in IEC-6 intestinal epithelial cells, primary screen, cytotoxicity control for KLF5 inhibitor project, cell-based, luminescence; IEC-6 cytotoxicity, luminescence viability; inhibition, % at 5 µM; actives 0.78% (n = 290,000); AID 1825, 2009; in the data active = inhibition above about 22%
aSyn 5UTR inh = MLPCN primary screen, SNCA 5' untranslated region; alpha-synuclein 5'UTR reporter, inhibitor activity; inhibition, % (tested at 7.5 µM); actives 0.82% (n = 300,000); AID 1813, 2009; in the data active = inhibition above about 60%;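 also: H4 neuroglioblastoma cells stably carrying SNCA 5'UTR luciferase fusion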
Large screens that a line does not name were inactive.

O=C(Nc1ccc(-c2nc3ccccc3[nH]2)cc1)C1CCCO1 (centres undefined)	aSyn 5UTR inh 76.7
CCN(CC)CCN(C(=O)c1ccc2c(c1)OCCO2)c1nc2cc3c(cc2s1)OCO3	none (no result: APP 5UTR inh, Ba/F3 V617F tox, BaF3 tox)
Cc1csc(N/N=C/c2ccccn2)n1	aSyn 5UTR inh 69
CCc1nnc(N/N=C/c2cc(Br)c(O)cc2O)n1N	none (no result: APP 5UTR inh, Ba/F3 V617F tox, BaF3 tox)
CCOc1ccc(N=c2cc(-c3ccc(OC)cc3)oc3ccccc23)cc1	BaF3 tox 71
COc1ccc(N(CC(=O)Nc2cc(Cl)ccc2OC)S(=O)(=O)c2c(C)noc2C)cc1	APP 5UTR inh 54, BaF3 tox 54, aSyn 5UTR inh 71
CN(C)c1ccc(/C=C2\CCCc3c2nc2ccccc2c3C(=O)O)cc1	none (no result: APP 5UTR inh, Ba/F3 V617F tox, BaF3 tox)
COC(=O)c1c(C)[nH]c(-c2csc(N)n2)c1C	BaF3 tox 51
Cn1c(=O)c2c(nc(NCc3cccnc3)n2Cc2ccc(Cl)cc2)n(C)c1=O	Ba/F3 V617F tox 50, BaF3 tox 52, IEC-6 cytotox 23
CC(C)C(=O)Nc1c2c(nc3c1CCC3)CCCC2	none
Cc1ccc(N2CC(O)(c3cccs3)[N+]3=C2CCCC3)cc1 (centres undefined)	BaF3 tox 45
C#CCOCCOCCOCCNc1nc(N2CCN(C(=O)CCCCCCCCCCNC(=O)[C@H](CO)n3cc(CCCSC)nn3)CC2)nc(N2CCN(C(=O)CCCCCCCCCCNC(=O)[C@H](CCCCN)n3cc(C[C@@H](C)CC)nn3)CC2)n1	aSyn 5UTR inh 110 (no result: KLF5 inhibitor, APP 5UTR inh, Ba/F3 V617F tox, BaF3 tox, IEC-6 cytotox)
COc1ccc(C(=O)Nc2ccc3[nH]ccc3c2)cc1	aSyn 5UTR inh 66 (no result: KLF5 inhibitor, APP 5UTR inh, Ba/F3 V617F tox, BaF3 tox, IEC-6 cytotox)
CCCCCCc1cc2cc(C(=O)Nc3cccc(OC)c3)c(=O)oc2cc1O	aSyn 5UTR inh 62.8
COC(=O)COc1coc(CN2CCN(c3cccc(Cl)c3)CC2)cc1=O	none (no result: APP 5UTR inh, Ba/F3 V617F tox, BaF3 tox)
CCC(=O)NC(c1cccs1)c1cc(Cl)c2cccnc2c1O (centres undefined)	APP 5UTR inh 61, aSyn 5UTR inh 86
COc1cc(/C=C/c2ccc3c(Br)cc(Br)c(O)c3n2)ccc1O	aSyn 5UTR inh 65 (no result: APP 5UTR inh)
CCCCCc1ccc(OCCC[n+]2ccccc2)c(CCCCC)c1	Ba/F3 V617F tox 99.9, BaF3 tox 84.0 (no result: APP 5UTR inh)
C=CCN(C(=O)CCc1ccccc1OC)c1nc(-c2ccc(S(C)(=O)=O)cc2)cs1	aSyn 5UTR inh 71 (no result: APP 5UTR inh, Ba/F3 V617F tox, BaF3 tox)
CCOC(=O)C1=C(COC(=O)CCNS(=O)(=O)c2ccc(NC(C)=O)cc2)NC(=O)NC1C (centres undefined)	none (no result: KLF5 inhibitor, APP 5UTR inh, Ba/F3 V617F tox, BaF3 tox, IEC-6 cytotox)
Cc1ccc(-c2nc3cc(NC(=O)C(C)C)ccc3o2)cc1	BaF3 tox 28.0
O=C1/C(=C/c2cccc([N+](=O)[O-])c2)CCc2ccccc21	none
CC1Cc2cc(S(=O)(=O)NCCC(=O)N(C)Cc3ccccc3)ccc2N1C(=O)C1CC1 (centres undefined)	none (no result: APP 5UTR inh, Ba/F3 V617F tox, BaF3 tox)
O=C(CC1C(=O)NCCN1C(=O)Nc1ccccc1)Nc1cc(Cl)cc(Cl)c1 (centres undefined)	none (no result: APP 5UTR inh, Ba/F3 V617F tox, BaF3 tox)
Cc1c(C(C)(C)C)c(C=S)n2ccccc12	APP 5UTR inh 70
Cc1nc(-n2[nH]c3c(c2=O)CCCC3)[nH]c(=O)c1Cc1ccccc1	aSyn 5UTR inh 90
CC(C)C(C(=O)NCC1CCCO1)N(C(=O)CNS(=O)(=O)c1ccccc1)c1ccc(F)cc1 (centres undefined)	none (no result: APP 5UTR inh, Ba/F3 V617F tox, BaF3 tox)
COc1cc2c(cc1NC(=O)c1cccc([N+](=O)[O-])c1)oc1ccccc12	aSyn 5UTR inh 80.9
CCc1c(C)nc(Nc2nc(C)c3ccc(OC)cc3n2)[nH]c1=O	none
CN1CCN(c2ccc(NC(=O)N3CCc4ccccc43)cc2)CC1	aSyn 5UTR inh 70 (no result: APP 5UTR inh, Ba/F3 V617F tox, BaF3 tox)
